“And” between values parts separate entries of the source, which are not always exact repeats. Equal values may be shown once. The campaign covered roughly 5,500 compounds. About 2,000 (36%) were called active. Another 18% or so got no clear call; they are omitted. Rule as the data show it: active = normalized growth mostly below about 0.91 (no sharp cut-off); inconclusive = no clear call, values can overlap the other calls; inactive = mostly above about 0.92. This is one part of the list.
Test: chemical genetic growth profiling, strain panel (AID 1159580);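 also: tested at 20 µM; growth read once vehicle control cultures reached saturation at 30 °C; 1 = growth at the plate median or of vehicle wells; lower values mean less growth of the strain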
Details: S. cerevisiae deletion strains, growth OD

Measured: normalized growth

COc1cc(OC)c2c(c1Cl)OC1(C2=O)C(O)=CC(=O)CC1C (stereo unspecified)
inactive: locus YAL021C, strain ccr4, hits give low values 1.02 | locus YAL026C, strain drs2, hits give low values 1.01 | locus YAL030W, strain snc1, hits give low values 1.01 | locus YBL061C, strain skt5, hits give low values 1.01 | locus YBR009C, strain hhf1, hits give low values 1.01 | locus YBR021W, strain FUR4, hits give low values 1.04 | locus YBR023C, strain chs3, hits give low values 1.01 | locus YBR171W, strain sec66, hits give low values 1.03 | locus YBR229C, strain ROT2, hits give low values 1.02 | locus YBR231C, strain swc5, hits give low values 1.01 | locus YBR279W, strain paf1, hits give low values 1.01 | locus YCL011C, strain gbp2, hits give low values 1.02 | locus YCL016C, strain dcc1, hits give low values 1.01 | locus YCL029C, strain bik1, hits give low values 1.01 | locus YCL061C, strain MRC1, hits give low values 1.01 | locus YCL069W, strain vba3, hits give low values 1.01 | locus YCR088W, strain abp1, hits give low values 1.01 | locus YDL005C, strain med2, hits give low values 1.01 | locus YDL035C, strain GPR1, hits give low values 1.04 | locus YDL040C, strain nat1, hits give low values 1.01 | locus YDL074C, strain BRE1, hits give low values 1.07 | locus YDL101C, strain DUN1, hits give low values 1.03 | locus YDL134C, strain PPH21, hits give low values 1.01 | locus YDL185W, strain tfp1, hits give low values 0.981 | locus YDL192W, strain arf1, hits give low values 1.02 | locus YDR001C, strain nth1, hits give low values 1.01 | locus YDR069C, strain doa4, hits give low values 1.01 | locus YDR101C, strain arx1, hits give low values 1.02 | locus YDR137W, strain rgp1, hits give low values 1.02 | locus YDR159W, strain sac3, hits give low values 1.02 | locus YDR162C, strain NBP2, hits give low values 1.05 | locus YDR195W, strain ref2 1.03 | locus YDR297W, strain sur2, hits give low values 1.01 | locus YDR318W, strain mcm21, hits give low values 1 | locus YDR334W, strain swr1, hits give low values 1.01 | locus YDR335W, strain msn5, hits give low values 1.02 | locus YDR388W, hits give low values 1.01 | locus YDR392W, strain spt3, hits give low values 1.01 | locus YDR502C, strain sam2, hits give low values 0.986 | locus YEL003W, strain gim4, hits give low values 1.01 | locus YEL037C, strain rad23, hits give low values 1 | locus YEL061C, strain CIN8 (second series), hits give low values 1.01 | locus YER015W, strain faa2, hits give low values 1.01 | locus YER016W, strain bim1, hits give low values 1.02 | locus YER110C, hits give low values 0.977 | locus YER111C, strain swi4, hits give low values 1.01 | locus YER155C, strain BEM2 (second series), hits give low values 1.03 | locus YER155C, strain BEM2, hits give low values 1.02 | locus YER167W, strain BCK2, hits give low values 1.02 | locus YFR010W, strain ubp6, hits give low values 1.01 | locus YGL078C, strain dbp3, hits give low values 0.978 | locus YGL086W, strain mad1, hits give low values 1.01 | locus YGL167C, strain pmr1, hits give low values 1.02 | locus YGL173C, strain kem1, hits give low values 1.01 | locus YGL227W, strain vid30, hits give low values 1.01 | locus YGL240W, strain doc1, hits give low values 1 | locus YGL248W, strain PDE1, hits give low values 1.02 | locus YGL253W, strain hxk2, hits give low values 1.01 | locus YGR135W, strain pre9, hits give low values 0.983 | locus YGR252W, strain gcn5, hits give low values 0.915 | locus YHR013C, strain ard1, hits give low values 1.03 | locus YHR027C, strain rpn1, hits give low values 1.01 | locus YHR030C, strain SLT2, hits give low values 1.02 and 0.99 | locus YHR079C, strain IRE1 (second series), hits give low values 0.979 | locus YHR079C, strain IRE1, hits give low values 0.997 | locus YHR094C, strain hxt1, hits give low values 0.983 | locus YHR129C, strain ARP1, hits give low values 1.02 | locus YHR142W, strain chs7, hits give low values 1.02 | locus YHR200W, strain rpn10, hits give low values 0.999 | locus YIL066C, strain RNR3, hits give low values 1.07 | locus YIL073C, strain SPO22, hits give low values 1 | locus YIL125W, strain kgd1, hits give low values 0.99 | locus YIR030C, strain dcg1, hits give low values 1.01 | locus YJL092W, strain hpr5, hits give low values 1.01 | locus YJL095W, strain BCK1 (second series), hits give low values 1 | locus YJL095W, strain BCK1, hits give low values 1.04 and 0.978 | locus YJL115W, strain asf1, hits give low values 1 | locus YJL129C, strain trk1, hits give low values 1.02 | locus YJL134W, strain LCB3, hits give low values 1.02 | locus YJL154C, strain vps35, hits give low values 1.02 | locus YJL164C, strain tpk1, hits give low values 1.01 | locus YJL166W, strain qcr8, hits give low values 1.01 | locus YJL168C, strain set2, hits give low values 0.977 | locus YJL187C, strain SWE1 (second series), hits give low values 1.03 | locus YJL187C, strain SWE1, hits give low values 1.01 | locus YJR066W, strain TOR1, hits give low values 0.9
